# Test results as given in PubChem BioAssay (EPA / NIEHS).
# Activity calls are given as the source filed them. Rule for the calls: active = hit-call score of the fitted dose curve at least 0.9, where 1 is the maximum; inconclusive = response in the unintended direction; inactive = score below 0.9.
# Assay: Tanguay_ZF_120hpf_ActivityScore_legacy: (Legacy) Oregon State University Tanguay Lab 120 Hour Post-fertilization zebrafish Assay Score for Activity (AID 2283742);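 for AC50: static exposure from 6 hpf until 120 hpf at 28 °C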
# How it was run: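 Tropical 5D wild-type zebrafish embryos, dechorionated with pronase at 4 hpf, were exposed singly from 6 hpf to 120 hpf statically at 28C in 0.64% DMSO. Malformations and mortality were scored as binary by brightfield, with the activity score combining 18 morphology components.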
SMILES,AC50,outcome
OC12N=C(c3ccccc3)SC1Cc1cc(Cl)ccc12 (stereo not drawn),32.7 µM (active),
CCCCCc1ccc(N)cc1,,inactive
NCc1cccc(C2CCN(C(=O)c3ccc(C#Cc4ccccc4F)o3)CC2)c1,31.6 µM (active),
Cc1c2ccccc2c(C)c2c1ccc1ccccc12,8.83 µM (active),
CCOC(=O)O[C@H](C)OC(=O)c1ccc2c(c1)cc(C(=O)NC1CCN(C(C)C)CC1)n2Cc1cc(-c2ccc(Cl)s2)on1,34.8 µM (active),
CCCCCCCCOC(=O)c1cc(O)c(O)c(O)c1,9.16 µM (active),
O=C(O)Cc1cc(I)c(Oc2ccc(O)c(I)c2)c(I)c1,31.3 µM (active),
COc1cc(C(=O)NC2CCN(C)CC2)ccc1Nc1ncc2c(n1)N(C1CCCC1)CC(F)(F)C(=O)N2C,40 µM (active),
CC(C)(C)c1cc(/C=C2\SC(N)=NC2=O)cc(C(C)(C)C)c1O,47.2 µM (active),
O=C(Nc1ccc(Cl)cc1)Nc1ccc(Cl)c(Cl)c1,,inactive
CCN(CC)C(=O)c1cc(S(=O)(=O)Cc2ccccc2)c(N2CCC(c3ccccc3)CC2)cc1N(CC)CCN(C)C,17.2 µM (active),
O=C1c2ccccc2C(=O)N1CCc1noc(-c2ccc(CN3CCCCCC3)s2)n1,,inactive
C[C@]12CC[C@@H]3c4ccc(O)cc4CC[C@H]3[C@@H]1CC[C@H]2O,,inactive
